According to PubChem BioAssay (NCI):
Compounds without any hit were thinned out: in the full panel of roughly 83,000, 20% have a hit.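 Cell lines were cultured in 96-well plates, exposed to a single compound concentration, and assessed for percent growth 48 hours later.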 The source made the active and inactive calls. How the source made its calls: active means growth percent below 10; inactive means the rest.

How the values were obtained:
Assay in all cases: NCI-60 one-dose screen, 48 h (100 = growth as untreated, 0 = no growth, -100 = all killed)
Conditions in all cases: 10 µM unless noted
SR leukemia = test system: SR leukemia
RPMI-8226 leukemia = test system: RPMI-8226 leukemia
OVCAR-8 ovarian = test system: OVCAR-8 ovarian
OVCAR-5 ovarian = test system: OVCAR-5 ovarian
OVCAR-4 ovarian = test system: OVCAR-4 ovarian
SK-OV-3 ovarian = test system: SK-OV-3 ovarian
IGROV1 ovarian = test system: IGROV1 ovarian
OVCAR-3 ovarian = test system: OVCAR-3 ovarian
HS 578T breast = test system: HS 578T breast
NCI/ADR-RES ovarian = test system: NCI/ADR-RES ovarian
T-47D breast = test system: T-47D breast
BT-549 breast = test system: BT-549 breast
MDA-MB-435 melanoma = test system: MDA-MB-435 melanoma
SW-620 colon = test system: SW-620 colon
MCF7 breast = test system: MCF7 breast
HCT-116 colon = test system: HCT-116 colon
HCC-2998 colon = test system: HCC-2998 colon
KM12 colon = test system: KM12 colon

Measured: growth

COc1ccc(C(c2cc(OC)c(OC)c(OC)c2)n2cncn2)cc1O (stereo unspecified)
active: SR leukemia 7.03% | OVCAR-3 ovarian 1.74% | NCI/ADR-RES ovarian 1.8% | MDA-MB-435 melanoma -46.2% | HCT-116 colon 7.25%
inactive: RPMI-8226 leukemia 20.7% | OVCAR-8 ovarian 13.4% | OVCAR-5 ovarian 73% | OVCAR-4 ovarian 72.1% | SK-OV-3 ovarian 20.3% | IGROV1 ovarian 49.2% | HS 578T breast 31.3% | T-47D breast 35% | BT-549 breast 11.3% | SW-620 colon 29.1% | MCF7 breast 17.9% | HCC-2998 colon 25.3% | KM12 colon 21.8%

CCN1C(=O)N(CC)C2C1NN=c1s/c(=C\c3ccccc3)c(=O)n12 (stereo unspecified)
inactive: SR leukemia 14.8% | RPMI-8226 leukemia 11.6% | OVCAR-5 ovarian 30.2% | OVCAR-4 ovarian 48.1% | SK-OV-3 ovarian 33.5% | IGROV1 ovarian 19.8% | HS 578T breast 16.8% | T-47D breast 70.8% | BT-549 breast 13.2% | SW-620 colon 18.8% | MCF7 breast 16.2% | HCC-2998 colon 16.2% | KM12 colon 12.2%
active: OVCAR-8 ovarian -9.95% | OVCAR-3 ovarian -7.69% | NCI/ADR-RES ovarian 2.31% | MDA-MB-435 melanoma -24.8% | HCT-116 colon 9.74%

C#CC(F)(F)[C@]1(O)CCC2C3CCC4=CC(=O)CCC4=C3[C@@H](c3ccc(N(C)C)cc3)C[C@@]21C (stereo partly specified)
inactive: SR leukemia 63.8% | RPMI-8226 leukemia 74.6% | OVCAR-8 ovarian 86.7% | OVCAR-5 ovarian 119% | OVCAR-4 ovarian 88.4% | SK-OV-3 ovarian 87.8% | IGROV1 ovarian 99% | OVCAR-3 ovarian 95.1% | HS 578T breast 89.1% | NCI/ADR-RES ovarian 94.6% | T-47D breast 44% | BT-549 breast 88.7% | MDA-MB-435 melanoma 103% | SW-620 colon 103% | MCF7 breast 57.8% | HCT-116 colon 71.2% | HCC-2998 colon 111% | KM12 colon 99.3%

O=C1N/C(=N/N=C(c2ccccc2)c2ccccc2)S/C1=C\c1ccc(Br)cc1
inactive: SR leukemia 83.3% | RPMI-8226 leukemia 95.6% | OVCAR-8 ovarian 95.6% | OVCAR-5 ovarian 102% | OVCAR-4 ovarian 96.8% | SK-OV-3 ovarian 97.2% | IGROV1 ovarian 91.9% | OVCAR-3 ovarian 102% | HS 578T breast 95% | NCI/ADR-RES ovarian 103% | T-47D breast 84.7% | BT-549 breast 97% | MDA-MB-435 melanoma 103% | SW-620 colon 90.7% | MCF7 breast 99.6% | HCT-116 colon 81.8% | HCC-2998 colon 99.5% | KM12 colon 92.9%

Cc1nc2ccccc2c(/C=C/c2ccc(Br)cc2)c1C(=O)/C=C/c1ccccc1
active: RPMI-8226 leukemia -8.25% | OVCAR-8 ovarian 2.21% | OVCAR-5 ovarian -18% | IGROV1 ovarian -7.6% | OVCAR-3 ovarian -72.1% | NCI/ADR-RES ovarian -2.99% | MDA-MB-435 melanoma -47.3% | SW-620 colon 2.35% | HCT-116 colon -49.1% | HCC-2998 colon -41.4% | KM12 colon 7.65%
inactive: SR leukemia 13.6% | OVCAR-4 ovarian 12.5% | SK-OV-3 ovarian 49.4% | HS 578T breast 25.9% | T-47D breast 10.1% | BT-549 breast 21.7% | MCF7 breast 14%

O=C1C(Nc2ccc(Br)cc2)=C(I)C(=O)c2ncccc21
inactive: OVCAR-5 ovarian 73.5% | SK-OV-3 ovarian 83.9% | HS 578T breast 40.7% | BT-549 breast 63.9% | HCC-2998 colon 87.3% | KM12 colon 49.9%
active: SR leukemia 4.58% | RPMI-8226 leukemia 6.59% | OVCAR-8 ovarian 2.71% | OVCAR-4 ovarian -95.6% | IGROV1 ovarian -56.7% | OVCAR-3 ovarian -85.3% | NCI/ADR-RES ovarian 1.39% | T-47D breast -41.3% | MDA-MB-435 melanoma -79% | SW-620 colon -24.6% | MCF7 breast -35.4% | HCT-116 colon -36.2%

Cc1cccc(C)c1NC(=O)Nc1ccccc1
inactive: SR leukemia 68.6% | RPMI-8226 leukemia 96.1% | OVCAR-8 ovarian 85.1% | OVCAR-5 ovarian 72.2% | OVCAR-4 ovarian 76.6% | SK-OV-3 ovarian 102% | IGROV1 ovarian 71% | OVCAR-3 ovarian 115% | HS 578T breast 128% | NCI/ADR-RES ovarian 97.1% | T-47D breast 109% | BT-549 breast 116% | MDA-MB-435 melanoma 105% | SW-620 colon 54.1% | MCF7 breast 53.4% | HCT-116 colon 61.9% | HCC-2998 colon 99.6% | KM12 colon 102%

COc1cc(C(=O)c2c(-c3ccccc3)oc3ccccc23)cc(OC)c1O
active: OVCAR-3 ovarian 2.25% | HS 578T breast -3.45% | MDA-MB-435 melanoma -30.9%
inactive: SR leukemia 13.7% | RPMI-8226 leukemia 24.7% | OVCAR-8 ovarian 34.6% | OVCAR-5 ovarian 99.8% | OVCAR-4 ovarian 56.3% | SK-OV-3 ovarian 51.2% | IGROV1 ovarian 41.1% | NCI/ADR-RES ovarian 21.8% | T-47D breast 28.7% | BT-549 breast 47.4% | SW-620 colon 14.6% | MCF7 breast 21.8% | HCT-116 colon 30.7% | HCC-2998 colon 78.4% | KM12 colon 27.7%

CCCCCCCCNC(=O)[C@@H](N)CSCOC(C)=O
inactive: SR leukemia 100% | RPMI-8226 leukemia 87.9% | OVCAR-8 ovarian 85.5% | OVCAR-5 ovarian 103% | OVCAR-4 ovarian 112% | SK-OV-3 ovarian 95.3% | IGROV1 ovarian 103% | OVCAR-3 ovarian 97.4% | HS 578T breast 93.4% | NCI/ADR-RES ovarian 82.7% | T-47D breast 96.1% | BT-549 breast 111% | MDA-MB-435 melanoma 19.1% | SW-620 colon 84.6% | MCF7 breast 108% | HCT-116 colon 92.7% | HCC-2998 colon 101% | KM12 colon 38.1%

Oc1cccc(-c2nc(-c3n[nH]c(=S)n3-c3ccccc3)cc3c2[nH]c2ccccc23)c1
active: OVCAR-3 ovarian 3.83% | BT-549 breast -15.9% | MDA-MB-435 melanoma 3.44% | HCC-2998 colon -15.2%
inactive: SR leukemia 19.2% | RPMI-8226 leukemia 17.8% | OVCAR-8 ovarian 24.7% | OVCAR-5 ovarian 73.1% | OVCAR-4 ovarian 56.8% | SK-OV-3 ovarian 37.3% | IGROV1 ovarian 24% | HS 578T breast 35.1% | NCI/ADR-RES ovarian 91.6% | T-47D breast 47.7% | SW-620 colon 20% | MCF7 breast 17.8% | HCT-116 colon 10.6% | KM12 colon 13%

O=C(O)c1nn(-c2ccc(Cl)cc2)nc1N1CCCC1
inactive: SR leukemia 99% | RPMI-8226 leukemia 101% | OVCAR-8 ovarian 96% | OVCAR-5 ovarian 94.9% | OVCAR-4 ovarian 91.2% | SK-OV-3 ovarian 97.2% | IGROV1 ovarian 93% | OVCAR-3 ovarian 105% | HS 578T breast 97% | NCI/ADR-RES ovarian 99.5% | T-47D breast 94.4% | BT-549 breast 95.4% | MDA-MB-435 melanoma 100% | SW-620 colon 90.6% | MCF7 breast 91% | HCT-116 colon 101% | HCC-2998 colon 103% | KM12 colon 107%

C=CC(=O)Nc1ccc2ncnc(Nc3cccc(NS(=O)(=O)CCC)c3Cl)c2c1
inactive: SR leukemia 35.7% | RPMI-8226 leukemia 55.4% | OVCAR-8 ovarian 48.2% | OVCAR-5 ovarian 36.2% | OVCAR-4 ovarian 66.8% | SK-OV-3 ovarian 19.6% | IGROV1 ovarian 18.5% | OVCAR-3 ovarian 12.7% | HS 578T breast 20.6% | NCI/ADR-RES ovarian 83.4% | T-47D breast 24.5% | BT-549 breast 35.7% | MDA-MB-435 melanoma 26.2% | SW-620 colon 74.4% | MCF7 breast 56.2% | HCT-116 colon 67.9% | HCC-2998 colon 93.3% | KM12 colon 78.4%

CCOC(=O)c1c(NC(=S)Nc2ccc([N+](=O)[O-])cc2)sc2c1CCCCC2
inactive: SR leukemia 61.7% | RPMI-8226 leukemia 46.7% | OVCAR-8 ovarian 77.3% | OVCAR-5 ovarian 93.7% | OVCAR-4 ovarian 71.6% | SK-OV-3 ovarian 66% | IGROV1 ovarian 89.7% | OVCAR-3 ovarian 65.1% | HS 578T breast 81.8% | NCI/ADR-RES ovarian 54% | T-47D breast 58.9% | BT-549 breast 86.3% | MDA-MB-435 melanoma 88.2% | SW-620 colon 98.8% | MCF7 breast 70.1% | HCT-116 colon 70.5% | HCC-2998 colon 96.8% | KM12 colon 72.2%

CCNCCNc1c(C)c(-c2ccc(C(F)(F)F)cc2)c(C#N)c2nc3ccccc3n12
active: SR leukemia -0.902%
inactive: RPMI-8226 leukemia 86.4% | OVCAR-8 ovarian 95.3% | OVCAR-5 ovarian 104% | OVCAR-4 ovarian 88.2% | SK-OV-3 ovarian 111% | IGROV1 ovarian 78.9% | OVCAR-3 ovarian 96.4% | HS 578T breast 90.8% | NCI/ADR-RES ovarian 101% | T-47D breast 82.6% | BT-549 breast 75.5% | MDA-MB-435 melanoma 65.2% | SW-620 colon 93.6% | MCF7 breast 76.2% | HCT-116 colon 93.4% | HCC-2998 colon 99.4% | KM12 colon 97%

Cn1cc(-c2csc(-c3cn(C)c4ccc(F)cc34)n2)c2cnccc21
active: SR leukemia -21.5% | RPMI-8226 leukemia -38.4% | OVCAR-8 ovarian 5.3% | IGROV1 ovarian -24.7% | OVCAR-3 ovarian -57.4% | HS 578T breast -34.2% | T-47D breast -44.1% | MDA-MB-435 melanoma -90.7% | SW-620 colon -67.1% | MCF7 breast -49.3% | HCT-116 colon -90.3% | HCC-2998 colon -78.4% | KM12 colon 0.588%
inactive: OVCAR-5 ovarian 25.6% | OVCAR-4 ovarian 11.3% | SK-OV-3 ovarian 107% | NCI/ADR-RES ovarian 24.7% | BT-549 breast 84%

COc1cccc(/C=C/C(=O)/C=C(/C=C/c2cccc(OC)c2OC)OB(F)F)c1OC
active: HCT-116 colon 8.38%
inactive: SR leukemia 15.2% | RPMI-8226 leukemia 23.6% | OVCAR-8 ovarian 16.7% | OVCAR-5 ovarian 64% | OVCAR-4 ovarian 50.7% | SK-OV-3 ovarian 97% | IGROV1 ovarian 33.7% | OVCAR-3 ovarian 10.8% | HS 578T breast 38.3% | NCI/ADR-RES ovarian 19.6% | T-47D breast 41.2% | BT-549 breast 48% | MDA-MB-435 melanoma 14.8% | SW-620 colon 16.4% | MCF7 breast 26.8% | HCC-2998 colon 121% | KM12 colon 86.5%

O=C1/C(=C/c2cccc(Br)c2)COc2ccc(O)c(O)c21
active: RPMI-8226 leukemia -12.7% | OVCAR-8 ovarian 3.75% | OVCAR-5 ovarian -31.5% | OVCAR-4 ovarian 0.231% | IGROV1 ovarian -44.1% | OVCAR-3 ovarian -78% | NCI/ADR-RES ovarian 7.25% | T-47D breast -14.3% | BT-549 breast -19.2% | MDA-MB-435 melanoma -34.7% | SW-620 colon -25.1% | MCF7 breast 6.49% | HCT-116 colon -51% | HCC-2998 colon -58.8% | KM12 colon -60.9%
inactive: SR leukemia 13.6% | SK-OV-3 ovarian 62.9% | HS 578T breast 13.5%
